From publication PMC7819943, “Rice protein-binding microarrays: a tool to detect cis-acting elements near promoter regions in rice”
Over roughly 39,000 sequences, “fluorescence intensity (a.u.)” has its median near 4,300; the highest 2% begin near 39,000. Only a selection was taken, and the highest values are over-represented in it overall.

These sequences were tested against T1, OsSMF1 (Oryza sativa, UniProt Q6ZLB0 1-436) (assay: protein-binding microarray (RPBM); PBS, 2% BSA, 51.3 ng/ul salmon testes DNA, 50 uM zinc acetate, 200 nM TF, 25 C, 1 h; high values mean tight binding). Settings: protein: recombinant; tags: N-terminal polyhistidine and DsRed monomer fusion (pET32a); chain copies: 2; label: CyDye5-dUTP incorporated in the synthesized complementary strand; 3' TTTTT single-stranded linker to array surface; dsDNA, one strand shown.
T1 sequence: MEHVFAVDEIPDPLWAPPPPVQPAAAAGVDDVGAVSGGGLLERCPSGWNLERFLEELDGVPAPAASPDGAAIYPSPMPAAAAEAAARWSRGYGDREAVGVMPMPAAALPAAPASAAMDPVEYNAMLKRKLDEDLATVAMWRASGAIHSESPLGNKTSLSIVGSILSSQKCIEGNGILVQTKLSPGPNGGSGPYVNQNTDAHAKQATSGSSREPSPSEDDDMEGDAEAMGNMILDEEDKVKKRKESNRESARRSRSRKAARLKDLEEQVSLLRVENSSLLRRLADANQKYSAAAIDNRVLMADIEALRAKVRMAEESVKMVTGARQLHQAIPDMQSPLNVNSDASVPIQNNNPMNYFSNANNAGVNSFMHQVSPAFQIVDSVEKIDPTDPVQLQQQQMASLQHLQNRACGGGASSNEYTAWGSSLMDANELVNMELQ
Outline: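 Ni–NTA purification followed expression in E. coli BL21-CodonPlus of transcription factors fused N-terminally to a polyhistidine tag and DsRed. At 200 nM in PBS with 2% BSA, salmon testes DNA and 50 µM zinc acetate, the protein was incubated for 1 h at 25 °C with a custom Agilent array that had been primer-extended with Cy5-dUTP and blocked with 2% BSA. After washing, the array was read on an Axon 4000B scanner. The binding signal is per-feature fluorescence intensity in arbitrary units.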
With “ATTTCCAGTAAAAGTGGCATTGTTCAGACTTCAGTCATTACGGAGTCACCTAGTGCAG” the binding signal was 3530 fluorescence intensity (a.u.).
For “GAATTTACTTTAGCGGAGATTGAGCACTTTGTGGACCCAGCGGAGTCACCTAGTGCAG”, the binding signal was 52400 fluorescence intensity (a.u.).
With “CCGCTCCGCCTACTCTGGCCACGCGCTGACGCCGCGTCCCCGGAGTCACCTAGTGCAG” the binding signal was 7060 fluorescence intensity (a.u.).
“GTAAATTTCATAAAATCCCACGTATTATGATTCAAATTGCCGGAGTCACCTAGTGCAG” was tested, and the binding signal was 5110 fluorescence intensity (a.u.).
“CTCGCTGCTTCGCCCGCCACGTCACCCTCCTCCTCCTCCCCGGAGTCACCTAGTGCAG” was tested, and the binding signal was 62000 fluorescence intensity (a.u.).
“GACAGATGTGCTGAGTGCTGACGTGGTTAAACTAACCTCGCGGAGTCACCTAGTGCAG” was tested, and the binding signal was 16100 fluorescence intensity (a.u.).
With “ATGATCAGATACACACTCTGGCTTGGCTTGTAGCTGCAACCGGAGTCACCTAGTGCAG” the binding signal was 50400 fluorescence intensity (a.u.).
For “TGTATAATACATGCCCACGCATTCGCGCGGGCTACCCTCCCGGAGTCACCTAGTGCAG”, the binding signal was 3530 fluorescence intensity (a.u.).
“CGTGCCGACGCGTGCCTCGCCAACGTGTCGCAACGCCTCACGGAGTCACCTAGTGCAG” was tested, and the binding signal was 8980 fluorescence intensity (a.u.).
For “ATATTTAACAACGGATCAAATGATAGGAAAATAATTAATACGGAGTCACCTAGTGCAG”, the binding signal was 4700 fluorescence intensity (a.u.).
For “AAGTCCTCCCACAAGTCAACCAACCAAAACCACGTCCAAACGGAGTCACCTAGTGCAG”, the binding signal was 3420 fluorescence intensity (a.u.).
In the case of “TGGGTGTAATTGTTTCCTCGATTTCGCTGGCATGTACTTTCGGAGTCACCTAGTGCAG”, the binding signal is reported as 3780 fluorescence intensity (a.u.).
In the case of “TTTGTCTATAAATTTAGTCAAACTTGAAACAATTTGATTTCGGAGTCACCTAGTGCAG”, the binding signal is reported as 14600 fluorescence intensity (a.u.).
“TCTCCTCTCGCTCTCGCCATCTCGCCGCCGGCCTCCTCCACGGAGTCACCTAGTGCAG” was tested, and the binding signal was 3240 fluorescence intensity (a.u.).
For “TGAATTGGAGCGACCGTGAGAGGTAGCATAGAATGTCATGCGGAGTCACCTAGTGCAG”, the binding signal was 3270 fluorescence intensity (a.u.).
In the case of “CAAAAGGACCATGGTGTGTGGATGACATGACTAGTGAGGCCGGAGTCACCTAGTGCAG”, the binding signal is reported as 4650 fluorescence intensity (a.u.).
In the case of “TGTTGATGGCGTCATTATTTACATGGTATGGTGCATTTGGCGGAGTCACCTAGTGCAG”, the binding signal is reported as 14600 fluorescence intensity (a.u.).
For “CTCTTCTCCACCTCAACATTTAGCCGGCTTATAGCTACTACGGAGTCACCTAGTGCAG”, the binding signal was 3960 fluorescence intensity (a.u.).
For “ACAGGGTTGCCAAGCTCTTACTCAACCTAAACCACCAGAACGGAGTCACCTAGTGCAG”, the binding signal was 3200 fluorescence intensity (a.u.).
For “CAGACCAGGGTTACTCTCCTCAACATTCTTAGCTCATAGACGGAGTCACCTAGTGCAG”, the binding signal was 47700 fluorescence intensity (a.u.).
With “TGAACCCCACATGTCAGCTTTACTACTCCCTTCTTCCCTACGGAGTCACCTAGTGCAG” the binding signal was 4350 fluorescence intensity (a.u.).
With “CGCGACACGACACGACACGACACGACGGCACGAGCCCACCCGGAGTCACCTAGTGCAG” the binding signal was 4540 fluorescence intensity (a.u.).
“GGAAAGTGGACAATTAAATCAAGCGATGATGTGGATGTGGCGGAGTCACCTAGTGCAG” was tested, and the binding signal was 5830 fluorescence intensity (a.u.).
“TTCATCCTCGGCCACTCCTACGTCAAGGCCAAGAGCGGCTCGGAGTCACCTAGTGCAG” was tested, and the binding signal was 3600 fluorescence intensity (a.u.).
In the case of “TGGCAAATCTCATCAGCAACAGGGACCTCTTGGTGTGACTCGGAGTCACCTAGTGCAG”, the binding signal is reported as 4290 fluorescence intensity (a.u.).
In the case of “CTCTTCAGGGAACAGAATCAAATCAGCATTTTAACTAACTCGGAGTCACCTAGTGCAG”, the binding signal is reported as 40100 fluorescence intensity (a.u.).
With “CAAATACTACATCACACAGGTCAGCAGAAATTTCACTCTTCGGAGTCACCTAGTGCAG” the binding signal was 4100 fluorescence intensity (a.u.).
For “CCGTTTCCGAATCTCGAGGCGCAAGAGGCCATCGAACGGCCGGAGTCACCTAGTGCAG”, the binding signal was 38300 fluorescence intensity (a.u.).
With “TTTATCTAATTAAAATATATTTATAGCTGACTAATAGTCTCGGAGTCACCTAGTGCAG” the binding signal was 3480 fluorescence intensity (a.u.).
For “TGTGGAGTCCACGTGGGACTTAGCCGCCACATCAATAAAACGGAGTCACCTAGTGCAG”, the binding signal was 9160 fluorescence intensity (a.u.).
For “GCCAAGCCAAACCAATCCAAGCCAAGCCAAATGAATGATTCGGAGTCACCTAGTGCAG”, the binding signal was 3150 fluorescence intensity (a.u.).
In the case of “TGACCAAAATTTGAAACTTTCAATACAATTATGAAACTTTCGGAGTCACCTAGTGCAG”, the binding signal is reported as 6370 fluorescence intensity (a.u.).
For “TTAGATGAAACCACGATTTGTCAAAATGCATCCAAAACTTCGGAGTCACCTAGTGCAG”, the binding signal was 43100 fluorescence intensity (a.u.).
With “GTTAATCTCAATAAAATACTTAGCTCCATAAATAATTTTGCGGAGTCACCTAGTGCAG” the binding signal was 36700 fluorescence intensity (a.u.).
For “CCCAGCTGTCTTTCCTCCAGGTCACCTGACAAATGTCACTCGGAGTCACCTAGTGCAG”, the binding signal was 3950 fluorescence intensity (a.u.).
With “GAAAACTAGTCCAAAATGAGTCTTTGCTTCAATGCAAACGCGGAGTCACCTAGTGCAG” the binding signal was 39000 fluorescence intensity (a.u.).
“AAATACGGAGAGAAGAAGGCTCACTAAGCGCGCTTACTATCGGAGTCACCTAGTGCAG” was tested, and the binding signal was 42500 fluorescence intensity (a.u.).
For “CTTATCAGTCGTAGCTCAACCTATAAGAGGCCTAAATATACGGAGTCACCTAGTGCAG”, the binding signal was 32800 fluorescence intensity (a.u.).
“ATCTTAAATACTACTAGAAATTAACGGAGACTAAGGCTTGCGGAGTCACCTAGTGCAG” was tested, and the binding signal was 26500 fluorescence intensity (a.u.).
For “TGCCAAATGTTGAAACACTTACAGTAGCATCTAATGAAGTCGGAGTCACCTAGTGCAG”, the binding signal was 16000 fluorescence intensity (a.u.).
“AACTACACACAAAGCCGAGCCAAAGTCTCTAGGTCAAAGTCGGAGTCACCTAGTGCAG” was tested, and the binding signal was 20600 fluorescence intensity (a.u.).
“CCCAGGGAGGCCAAACTACAAAGGCGATGCTTTCTACACACGGAGTCACCTAGTGCAG” was tested, and the binding signal was 41500 fluorescence intensity (a.u.).
For “AGCTTTTCTTTTCTACACAAAGGGAAGGGAAAGAAGAAACCGGAGTCACCTAGTGCAG”, the binding signal was 37800 fluorescence intensity (a.u.).
